# Compounds with a hit are over-represented: about 8.7% of the library has one in this group of screens.
# JMJD2A Tudor inh: blocks the human JMJD2A Tudor domain; O75164; AlphaScreen JMJD2A-Tudor / H3K4me3 peptide binding; Potency, µM (series often up to 114 µM), most hits filed as inhibitors; hit rate 4.4% among 390,000; AID 504339; note: nearly all actives have a fitted effect of over 50% in size
# G9a block: blocks human histone lysine methyltransferase G9a | AID 504332 | Q96KQ7 | Potency, µM (titrated, usually from 102 µM), hits mostly inhibitors | G9a H3K9 monomethylation, AlphaScreen, 2 h | hit rate 8.8% among 350,000; note: nearly all actives have a fitted effect of over 75% in size
# Target sequence (Q96KQ7 913-1193 limits assumed): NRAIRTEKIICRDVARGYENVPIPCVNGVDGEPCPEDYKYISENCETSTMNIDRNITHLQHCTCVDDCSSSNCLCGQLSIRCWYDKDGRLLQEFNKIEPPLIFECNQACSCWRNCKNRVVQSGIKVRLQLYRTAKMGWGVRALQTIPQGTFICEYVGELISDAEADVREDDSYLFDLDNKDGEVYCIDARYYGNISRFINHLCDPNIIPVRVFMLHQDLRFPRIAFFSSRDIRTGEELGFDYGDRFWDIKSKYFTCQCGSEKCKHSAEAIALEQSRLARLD
#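 G9a (20 nM) preincubated 15 min RT with compounds, then 500 nM biotinylated H3K9 peptide and 20 uM SAM added; 2 h RT reaction. Monomethyl-H3K9 product detected by AlphaScreen with anti-H3K9me1 antibody, streptavidin donor and anti-rabbit IgG acceptor beads.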
# ALOX12 inh: blocks human arachidonate 12S-lipoxygenase | purified 12hLO, xylenol orange hydroperoxide absorbance | Potency, µM (titrated, usually from 108 µM), usual class: inhibitors | hit rate 1.1% among 580,000
#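 Purified human 12hLO at 150 nM in 25 mM Hepes, 0.01% Triton X-100, pH 7.0, preincubated 15 min at room temperature with compound. Reaction started with 40 uM arachidonic acid, 30 min at room temperature. Hydroperoxide measured by Fe-xylenol orange, 573/405 nm absorbance ratio.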
# BAZ2B inh: BAZ2B (human) inhibition. Q9UIF8. AlphaScreen BAZ2B-H3K14Ac peptide displacement. Potency, µM (doses to about 114 µM), actives largely listed as inhibitors. hit rate 4.4% among 360,000. AID 504333; note: nearly all actives have a fitted effect of over 60% in size
#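 Multi-concentration screen (max 110 uM) measuring displacement of acetylated histone H3 peptide from BAZ2B by AlphaScreen, using 50 nM protein, 50 nM peptide and 10 ug/mL streptavidin donor plus Ni-chelate acceptor beads.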
# HP1b chromo inh: blocks HP1-beta chromodomain binding to methylated histone tails; P83916; AlphaScreen HP1-beta / biotin-H3K9me3 peptide binding; Potency, µM (doses to about 114 µM), usual class: inhibitors; hit rate 0.56% among 390,000; AID 540317; note: nearly all actives have a fitted effect of over 70% in size
# Target sequence (P83916 whole entry, looked up): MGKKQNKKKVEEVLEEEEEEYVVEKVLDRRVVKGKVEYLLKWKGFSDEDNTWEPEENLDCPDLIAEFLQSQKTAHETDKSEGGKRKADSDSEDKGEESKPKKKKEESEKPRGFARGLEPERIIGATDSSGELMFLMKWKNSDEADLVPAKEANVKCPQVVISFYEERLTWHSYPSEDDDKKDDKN
#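 HP1-beta protein (50 nM final) preincubated 30 min at room temperature with biotinylated H3(1-18)K9me3 peptide (50 nM) in PBS pH 7.4, 0.01% Tween-20, then compound added for 30 min. AlphaScreen streptavidin donor/nickel chelate acceptor beads (10 ug/mL final), 30 min dark, luminescence read.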
# Sfp PPTase inh: inhibitors of Bacillus subtilis Sfp phosphopantetheinyl transferase. Q9F4F7. Biochemical Sfp PPTase activity, qHTS. Potency, µM, hits mostly inhibitors. hit rate 3.5% among 310,000;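 note: the enzyme is Sfp with the accession as filed and its product quenches rhodamine fluorescence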
#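 Compounds were incubated with enzyme (final 15 nM) for 15 min at room temperature before substrate addition started the reaction. Fluorescence at 525 nm excitation, 598 nm emission was recorded immediately and after 30 minutes.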
# A number is an active result; i = inactive; ? = inconclusive; nt = no result shown; ! = not active in a repeat; [ ] = remark or other dose. Calls come from the whole dose curve; as a rule, active = well fitted curve in the direction sought with a large enough effect; inconclusive = small, poorly fitted or top-dose-only effect, or another doubt; inactive = no such curve, though single readings can be large; an effect the other way counts as inactive or inconclusive.
SMILES,JMJD2A Tudor inh,G9a block,ALOX12 inh,BAZ2B inh,HP1b chromo inh,Sfp PPTase inh
COc1ccc(NC(=O)C2C3C=CC4(CN(Cc5cccnc5)C(=O)C24)O3)c(OC)c1 (stereo unspecified),i,i,i,50.1µM,i,i
COc1cccc(CC(=O)NCC(=O)N2CCCCCNC(=O)CC2c2ccccc2)c1 (stereo unspecified),nt,nt,i,nt,nt,nt
O=C(CSc1nnc(Cc2ccccc2)o1)Nc1ccc(Br)c(Cl)c1,nt,nt,i,nt,nt,nt
O=C1C=CC(=O)N1c1ccccc1N1C(=O)C=CC1=O,2.8µM,nt,i,nt,2.8µM,nt
C[C@](N)(Cc1ccc(O)cc1)C(=O)O,nt,i,i[3.43 µM],nt,nt,i
CCOC(=O)C1CCN(S(=O)(=O)CCNC(=O)c2ccccc2)CC1,i,i,i,i,i,nt
COc1ccccc1N1CCN(/N=C/c2cc(OC)c(O)c(OC)c2)CC1,89µM,13µM,i,?,i,40µM
Cc1cc(C(=O)N2CCCC(c3[nH]ccc3C(N)=O)C2)c(C)n1Cc1ccco1 (stereo unspecified),nt,nt,i,nt,nt,nt
O=C(N/N=C/c1ccccn1)C1CC1,1.3µM,3.5µM,i,?,i,79µM
Cc1cc2oc(=O)cc(CN3CCCc4ccccc43)c2cc1C,i,8.9µM,?,i,i,i
CCCNC(=O)c1ccc(CN2CCc3ccccc3C2)cc1,i,i,i,i,i,i
CCCCC(CC)C(=O)Nc1ccc(S(=O)(=O)N2CCCC2)cc1 (stereo unspecified),i,i,i,i,i,i
CCOc1ccc(NC(=O)c2cnc(SC)nc2C(F)(F)F)cc1,nt,nt,i,nt,nt,nt
NC(=O)C1CCN(C(=O)c2cccc(S(=O)(=O)N3CCc4ccccc4C3)c2)CC1,i,i,i,i,i,i
CCOC(=O)COn1c(=O)c(=O)n(OC)c2ccccc21,?,i[12.7 µM],i,i,i,i
CC(C)(C)Nc1nc(SCC(=O)Nc2ccccc2Cl)nc(N2CCOCC2)n1,i,nt,i,79µM,i,i
Cc1cc(/C=C2/C(=N)N3C(c4ccccc4)=CSC3=NC2=O)c(C)n1-c1ccc(Cl)cc1,i,nt,i,nt,i,nt
CN(C)CCSc1ccc2c(c1)OCCCO2,nt,nt,i,nt,nt,nt
Cc1ccc2cc(/C=N/NC(=O)c3ccc(F)cc3)c(Cl)nc2c1,i,i,i,i,i,i
CCCCc1nc2sc3c(SCC(=O)NCc4ccco4)ncnc3c2c2c1CCC2,i,i[0.501 µM],?,?,i,44.7µM
C[N+]1(CC2COC3(CCCCC3)O2)CCCC1 (stereo unspecified),?,14µM,?,i,i,i
COc1ccc(N(C(=O)c2ccco2)C(C(=O)NC2CCCC2)c2ccncc2)cc1OC (stereo unspecified),i,71µM,i,i,i,i
COc1ccc(NC(=O)c2c(NCc3cccs3)sc3c2CCC(C)C3)c(OC)c1 (stereo unspecified),?,?,?,?,i,nt
Cc1cccc(C(=O)NNC(=S)NC(=O)c2ccc(C(C)(C)C)cc2)c1,nt,nt,18µM,nt,nt,nt
CCOc1ccc(C2/C(=C(/O)c3ccc(OC)cc3)C(=O)C(=O)N2c2cc(C)on2)cc1OC (stereo unspecified),i,?,?,i,i,i
SMILES,JMJD2A Tudor inh,G9a block,ALOX12 inh,BAZ2B inh,HP1b chromo inh,Sfp PPTase inh
O=C(CSc1nc(-c2cccs2)nc2cc(=O)[nH]n12)Nc1ccccc1Cl,?,i,i,79.4µM,i,nt
COc1cccc(CC(=O)N2CCC(N3C(=O)C(OCC4CC4)C34CCCCC4)CC2)c1 (stereo unspecified),nt,nt,i,nt,nt,nt
C=CCn1c(SCC(=O)c2ccc(F)cc2)nnc1-c1ccc2c(c1)OCO2,i,i,i,i,i,i
COc1ccc2c(c1)C(C)CC(C)(C)N2C(=O)NC1CCCCC1 (stereo unspecified),i,44.7µM,i,?,i,i
Cc1cc(/C=C2\C(=O)NN(c3ccccc3)C2=O)c(C)n1-c1ccccc1O,i,i,i,i,i,i
CS(=O)(=O)Nc1cccc(-c2cn3c(n2)SCC3)c1,56µM,i,?,i,?,i
Cc1ccc(/C=C/C(=O)N2CCCC(C)C2)cc1 (stereo unspecified),i,?,i,i,i,i
O=C(c1ccc2ncccc2c1)N1CCC(N2CC3CC(C2)[C@H]2CCCC(=O)N2C3)CC1 (stereo partly specified),nt,nt,i,nt,nt,nt
COC(=O)c1sc2cccc(F)c2c1S(=O)(=O)N1CCN(c2cccc(Cl)c2)CC1,nt,nt,i,nt,nt,nt
O=C(O)C(c1c[nH]c2ccccc12)N1CCN(c2ncc(Br)cn2)CC1 (stereo unspecified),nt,nt,i,nt,nt,nt
CCn1c(SCC(=O)Nc2nccs2)nnc1C1CC1,i,nt,i,i,i,i
Cc1nc2ccc(S(=O)(=O)Nc3cc(-c4nc5cccnc5s4)ccc3C)cc2s1,i,50µM,i,i,i,i
O=C(NNc1ccccc1)Nc1cc(Cl)ccc1Cl,?,nt,?,nt,50.1µM,nt
COc1ccc(C)cc1NC1(c2ccccc2)C(=O)c2ccccc2C1=O,28µM,13µM,i,?,?,nt
CCN(CC)S(=O)(=O)N1CCC(C(=O)NCc2ccc(C)cc2)CC1,i,i,i,i,i,i
CN1CCCCCC1=Nc1ccccc1C#N,1.78µM,?,i,44.7µM,12.6µM,i
COc1ccc(OCC(=O)N(Cc2sccc2C)C2CCS(=O)(=O)C2)cc1 (stereo unspecified),i,71µM!,i,?,i,i
Cc1nc(N(C)C)ncc1C(=O)NCc1ccccc1,nt,nt,i,nt,nt,nt
CN(C)c1ccc(C2/C(=C(/O)c3ccc(Br)cc3)C(=O)C(=O)N2C)cc1 (stereo unspecified),?,39.8µM,5.62µM,i,i,i
CCCCCC(=O)NC(=S)NC1C2CC3CC(C2)CC1C3 (stereo unspecified),i,44.7µM,?,i,i,i
O=C(CCCl)Nc1nc2c(s1)CCc1ccccc1-2,i,50µM,i,i,i,?
COc1cccc(N2CCN(CC(=O)C34CC5CC(CC(C5)C3)C4)CC2)c1,i,i,i,?,i,i
C/C(CCC12CC3CC(CC(C3)C1)C2)=N\NC(N)=S,?,i,10µM,?,i,?
COc1ccc(NC(=O)/C(C#N)=C\c2ccc(N3CCOCC3)o2)cc1,i,?,i,i,i,i
CN(C)c1ccc(CNC(=O)CN2C(=O)CCn3nc(-c4cn(C)c5ccccc45)cc32)cc1,50µM,?,?,45µM,i,nt
SMILES,JMJD2A Tudor inh,G9a block,ALOX12 inh,BAZ2B inh,HP1b chromo inh,Sfp PPTase inh
O=C(c1cccc(Cl)c1)N1CCC2(CC1)C(=O)NCN2Cc1ccc(Cl)cc1,nt,nt,i,nt,nt,nt
Cc1oc(-c2ccccc2)nc1CS(=O)CC(=O)N1CCc2ccccc2C1 (stereo unspecified),i,22µM,?,i,i,50µM
Cc1ccc(SSc2cc(C)ccc2N)c(N)c1,7.9µM,?,10µM,50µM,14µM,nt
COc1ccc2c(=O)c3c(=O)n(-c4ccc(C)cc4)c(-c4ccccc4)nc3oc2c1,nt,i,nt,i,nt,i
CCCC(=O)N(CC)CCc1ccccc1,nt,nt,i,nt,nt,nt
COc1cc(CN2CCC(C(=O)N3CCN(c4ccccc4F)CC3)CC2)ccc1O,2.51µM,14.1µM,i,56.2µM,?,i
CCc1n[nH]c(=S)n1/N=C/c1ccccc1OCc1ccc(Cl)cc1,i,nt,i,i,i,?
CCc1ccc(CNC(=O)c2cc3ccccn3n2)cc1,i,i,i,i,i,nt
CN1CCN(c2ccccc2NC(=O)c2ccc(-c3ccccc3[N+](=O)[O-])o2)CC1,56µM,?,i,?,i,i
CCOc1ccccc1CN1CCNC(=O)C1CC(=O)N(C)Cc1nonc1C (stereo unspecified),i,i,?,i,i,i

# Compound activity deposited in PubChem by National Center for Advancing Translational Sciences (NCATS).
